Test results from the supplement of paper PMC10338343.
± gives the standard deviation.

The sequences below were run on MILI (PIWIL2) piRISC loaded with piRNA #1 (26 nt) (assay: pre-steady-state target cleavage rate (min^-1); guide: piRNA #1 5'p-UGAGGUAGUAGGUUGUAUAGUAUCCA; MIWI and MILI are mouse PIWI proteins and EfPiwi is from a freshwater sponge; tags in brackets are library labels; higher = faster piRNA-guided slicing of the target). Settings: auxiliary factor: 500 nM mouse GTSF1.
Description: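 Cleave-'n-Seq: a library of target RNAs (target site embedded in constant flanks, ACAGCATTCCGCGTTAGTGATATCCG... 5' flank; DNA-blocked outside the site) at 0.1 nM was incubated with 1 nM active mouse MILI or MIWI piRISC (synthetic 5'-monophosphorylated piRNA guide) with or without 500 nM mouse GTSF1 at 33 °C for 1 min to 16 h. Uncleaved targets were sequenced and normalised to non-target controls, and the pooled three trials were fitted to a burst-and-steady-state model to give the pre-steady-state cleavage rate (min^-1; k3 is constrained to at most 1e-4). Sequence is the target site only; target names encode pairing extent (gX:gY) and contiguous / 1-mismatch / 2-mismatch / bulge geometry. Fits with R² ≤ 0 are excluded.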

Sequence | pre-steady-state target cleavage rate
GGAGACCUAUGAUAUGAACCUACUACACUCA | < 0.0001
GGAGACGAUACAUACAACCUACUACCUCA | 0.158 ± 0.019
GGAGACGAUACUAUACUUCCUACUACCUCA | 0.242 ± 0.016
GGAGACCUAACUAUCCAACCUACUACCUCA | 0.208 ± 0.038
GGAGACCUUUCUAUACAACCUACAACCUCA | 0.0806 ± 0.01
GGAGUCGAUACUUUACAACCUACUACCUCA | 0.185 ± 0.009
GGAGACCUUUCUAUACAAGCUACUACCUCA | 0.159 ± 0.012
GGAGUGGAUACUAUAGAACCUACUAGCUCA | 0.00733 ± 0.0025
GGAGACCUAUGUAGACAACCUACUACCUCA | 0.0173 ± 0.0042
GGAGACCUAUCUAUAGAACGUACUACCUCA | 0.00596 ± 0.0017
GGAGACCUUACUGUACAACCUACUACCUCA | 0.163 ± 0.029
GGAGACGAUACUAUACAACCUAGAACCUCA | 0.0145 ± 0.0064
GGAGACCUAUCUAUACUUGCUACUACCUCA | 0.0151 ± 0.0031
GGAGACCUAACUAUACAACCUACUACCCA | 0.0749 ± 0.027
GGAGACCUAUCUAAACUACCUACUACCUCA | 0.051 ± 0.012
GGAGUGGAAACUAUUCAACCUACUACCUCA | 0.192 ± 0.017
GGAGUGGAUACUAUAUAACCUACUACCUCA | 0.191 ± 0.0088
GGAGACCUAUCUAUACAACCUACUUCGUCA | 0.0271 ± 0.0057
GGAGACCUAACUAUACAACCUACAACCUGA | 0.00865 ± 0.0074
GGAGUGGAUACUAUACUUGCUACUACCUCA | 0.0633 ± 0.0052

Sequence | pre-steady-state target cleavage rate
GGAGUGGAUUCUAUACAACCAACUACCUCA | 0.00438 ± 0.0023
GGAGACCUUAGUAUACAACCUAGUACCUCA | 0.0225 ± 0.0077
GGAGACCUAUCUAUACAACCUACUUCCUCA | 0.0646 ± 0.012
GGAGACGAUUCUAUACAACCUACUACGUCA | 0.0993 ± 0.0097
GGAGACCUAUCUAUACAACCAUCUACCUCA | 0.00428 ± 0.0031
GGAGUGGAUUCUAUACAACCUACUACCACA | 0.121 ± 0.011
GGAGACCAUACUAUACUACCUAGUACCUCA | 0.0453 ± 0.0095
GGAGUGGAUACUAUACAUCCUACUAGCUCA | 0.0444 ± 0.0086
GGAGAGGAUACUAUACUACCUUCUACCUCA | 0.0158 ± 0.0024
GGAGACCAUAGUAUACAAGCUACUACCUCA | 0.16 ± 0.015
GGAGACCAUACUAAUGAACCUACUACCUCA | 0.0422 ± 0.011
GGAGACCUAUGAUAACAAGCUACUUCCUCA | 0.00574 ± 0.0027
GGAGUGGAUACUAUACAACCUAGCUACCUCA | 0.0643 ± 0.006
GGAGUGGUUAGUAUACAACCUACUACCUCA | 0.105 ± 0.011
GGAGACCUAACUAUACAAGCUACUACCUCA | 0.206 ± 0.02
GGAGACGAUACUAAACAACCUACUACCACA | 0.214 ± 0.019
GGAGUGGAUACUAUAGAUCCUACUACCUCA | 0.251 ± 0.015
GGAGUGGAAACUAUAGAACCUACUACCUCA | 0.204 ± 0.014
GGAGACGAUACUAAACAACCUACAACCUCA | 0.116 ± 0.013
GGAGACCUUACUAUACAAGCUAGUACCUCA | 0.138 ± 0.02
